The list is not random: actives were taken first. Their share in the collection is about 2.1%.
IL1B cytotox: cytotoxicity in IL-1B stimulated HUVEC, primary screen, cytotoxicity control for IL-1B NFkB translocation project, imaging, Hoechst nuclear count, IL-1B stimulus; hit rate 0.41% among 94,000; HUVEC cell count loss; cell count reduction, % at 2 µM;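 active means cell count reduction more than 3 SD above the screen-wide mean, cut at about 70% in these data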
NFkB transloc inh: inhibitors of IL-1B driven NFkB p65 nuclear import, primary screen, imaging, HUVEC, IL-1B stimulus, high-content imaging; HUVEC IL-1B NFkB p65 nuclear translocation imaging; inhibition, % at 2 µM; hit rate 0.43% among 94,000; AID 796, 2007;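 active means inhibition above about 30% together with a positive call from visual inspection of the well image, limit read from the data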;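 further: nuclear over cytoplasmic p65 intensity ratio measured by imaging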
PLAP act: PLAP enzyme activators, biochemical, luminescence, HTS | Alkaline phosphatase, placental type (Homo sapiens), P05187 | purified PLAP enzyme, luminescent substrate read-out; hits give high values | activation fold at 20 µM | hit rate 1.2% among 96,000 | AID 696, 2007; in the data active means activation fold above about 2
TNAP act mid DEA: human TNAP enzyme activators, primary screen, biochemical, luminescent, intermediate phosphate acceptor level. Alkaline phosphatase, tissue-nonspecific isozyme (Homo sapiens), P05186. purified TNAP, CDP-star luminescence, 100 mM DEA, 30 min; hits give high values; scale: 0 levamisole-inhibited, 1 vehicle-only enzyme. activation factor at 20 µM. 64,000 tested, under 10 active. AID 813, 2007;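 active means activation factor of at least 2 at 20 µM, relative to controls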
Target sequence (P05186 whole entry, looked up): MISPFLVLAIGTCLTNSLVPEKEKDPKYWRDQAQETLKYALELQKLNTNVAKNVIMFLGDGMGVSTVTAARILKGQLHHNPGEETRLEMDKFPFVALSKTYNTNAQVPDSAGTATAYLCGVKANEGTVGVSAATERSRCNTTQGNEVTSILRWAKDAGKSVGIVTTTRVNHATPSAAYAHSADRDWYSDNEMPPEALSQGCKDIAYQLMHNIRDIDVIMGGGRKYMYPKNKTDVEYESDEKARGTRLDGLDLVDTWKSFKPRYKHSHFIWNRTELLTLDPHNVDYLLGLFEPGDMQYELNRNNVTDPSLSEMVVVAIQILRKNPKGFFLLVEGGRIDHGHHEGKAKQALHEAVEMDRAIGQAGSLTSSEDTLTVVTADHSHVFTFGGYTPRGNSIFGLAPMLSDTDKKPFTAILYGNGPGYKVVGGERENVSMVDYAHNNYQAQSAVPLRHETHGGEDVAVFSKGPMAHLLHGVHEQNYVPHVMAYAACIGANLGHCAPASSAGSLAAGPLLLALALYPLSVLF
IL1B NFkB pot: enhancers of NFkB p65 translocation in HUVEC – imaging, IL-1B stimulus, high-content imaging, primary screen | hit rate 0.3% among 94,000 | HUVEC IL-1B NFkB p65 nuclear translocation imaging | activation, % at 2 µM;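 active means activation above 40%, about the mean plus 3 SD, also judged a hit on visual image review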;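 further: percent activation is computed from the nuclear over cytoplasmic p65 intensity ratio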
Hits are given with their value; n = inactive; x = no result given.

SMILES	IL1B cytotox	NFkB transloc inh	PLAP act	TNAP act mid DEA	IL1B NFkB pot
N=C1C(c2nc3ccccc3[nH]2)=C(O)CN1c1ccc(CC(=O)O)cc1	n	n	2.6	x	n
NC1=NC2(CCN(Cc3ccccc3)CC2)n2c(nc3ccccc32)N1	n	n	2.6	n	n
CCOc1cc(N2CCOCC2)c(OCC)cc1NC(=O)Cc1cccc2ccccc12	n	n	n	x	63
Cc1nnc(SCc2ccccc2C#N)n1-c1ccccc1	82	n	n	n	n
C=CCSc1nnc2c(n1)OC=Nc1ccccc1-2	91	30	n	n	n
CCCC(=O)N1CCc2cc(OC)c(OC)cc2C1c1cc2cc3c(cc2[nH]c1=O)OCO3 (configuration not stated)	n	n	x	x	n
CCCc1c(O)nc(SCCN(CC)CC)n(C(=O)c2ccccc2)c1=O	n	n	n	n	n
COCCN(C(=O)CSc1nnc(Nc2ccccc2F)s1)c1c(N)n(Cc2ccccc2)c(=O)[nH]c1=O	n	n	2.2	x	n
C=CCc1ccc(OCCCCN2CC(C)OC(C)C2)c(OC)c1 (configuration not stated)	n	n	2	x	n
CCCS(=O)(=O)N1CCCC(C(=O)NC2CCCC(C)C2C)C1 (configuration not stated)	n	n	n	n	n
CCn1c(SCC(=O)N(C(C)C)C(C)C)nnc1-c1cc2ccccc2cc1O	n	n	2	n	60
CCOC(=O)c1c(-c2cccs2)csc1NC(=O)CNCCN1CCOCC1	n	n	2	x	n
CCOCCCNS(=O)(=O)c1ccc(Br)cc1	n	n	n	n	n
COC(=O)c1ccc(CSc2nc3c(cnn3-c3ccc(C)cc3)c(=O)[nH]2)o1	n	n	x	x	n
Cc1cc(C)nc(SCC(=O)Nc2ccc(S(=O)(=O)N3CCCCC3)cc2)n1	n	n	2.1	x	n
COC(=O)c1ccc(NC(=O)Cn2nc(-c3ccncc3)nc2SCC(=O)Nc2nccs2)cc1	n	n	n	x	n
Cc1cc(C)cc(OCC(=O)Nc2ccc(N3CCCC3)cc2)c1	n	n	n	n	n
COc1ccc(NC(=O)CNS(=O)(=O)c2cccs2)c(OC)c1	n	n	n	x	n
O=c1[nH]c2ccc(Cl)cc2c(-c2ccccc2)c1N1CCN(c2ccccn2)CC1	x	x	n	n	x
COc1ccc(N2CCN(C(=O)CSc3nnc4c(C)cc5cc(C)ccc5n34)CC2)cc1	92	n	n	x	n
CCOC(=O)C1=C(N)Oc2c(c(=O)[nH]c3ccccc23)C1c1ccccc1 (configuration not stated)	n	n	n	x	n
Cn1c2ccc(F)cc2c2ncn(Cc3ccco3)c(=O)c21	n	31.5	n	x	n
CC(NC(=O)NC(N)=O)(C(F)(F)F)C(F)(F)F	n	n	n	n	41
COc1ccc(-n2cnnc2SCC(=O)N(C)C2CCS(=O)(=O)C2)cc1 (configuration not stated)	n	n	n	n	n
COc1ccc(CNC(=O)C(c2ccc(C)o2)N(Cc2cccs2)C(=O)Cc2cccs2)cc1 (configuration not stated)	n	n	x	x	n
SMILES	IL1B cytotox	NFkB transloc inh	PLAP act	TNAP act mid DEA	IL1B NFkB pot
Cc1cc(OC(C)C(=O)N/N=C/CC(C)c2ccccc2)ccc1Cl (configuration not stated)	n	n	n	x	n
Cc1nnc(SC(C)C(=O)Nc2ccc3c(c2)OCCO3)s1 (configuration not stated)	n	n	n	n	n
Cc1ccc(Nc2nc(-c3c(C)nc4ccccn34)cs2)cc1	n	34.1	n	x	n
CCCS(=O)(=O)N1CCC(C(=O)NC2CCCC(C)C2C)CC1 (configuration not stated)	n	n	n	n	46
CCNS(=O)(=O)c1ccc(OC)c(C)c1	83	63	n	n	n
Nc1ncnc2nc(SCC(=O)N3CCN(c4ccccc4)CC3)[nH]c12	n	n	n	n	n
O=C(OCc1ccc(Cl)cc1Cl)c1ccncc1	n	n	n	x	126.3
C=CCc1ccc(OCC(O)COc2ccc(CC=C)cc2OC)c(OC)c1	n	n	2	x	n
CCN(CC)CCSc1nc(O)c(C(C)C)c(=O)[nH]1	n	n	n	n	n
CCCn1c(NCc2ccccn2)nc2ccccc21	92	96	x	x	n
CCOc1ccc2nc(Nc3nc(CSc4nnnn4-c4ccccc4)cc(=O)[nH]3)nc(C)c2c1	n	n	2.5	x	n
O=C(COC(=O)c1ccncc1)Nc1cc(Cl)ccc1Cl	n	n	n	x	n

High-throughput results: PubChem BioAssay, several laboratories
